Binding signal data for seven sequences are collected here from PMC7862700, “An all-to-all approach to the identification of sequence-specific readers for epigenetic DNA modifications on cytosine”.

Experiment in all cases: DAPPL (digital affinity profiling via proximity ligation, sequencing); 10 mM Tris-HCl pH 7.5, 50 mM NaCl, 1 mM DTT, 4% glycerol, room temperature, 30 min; GST-TFs on glutathione beads, 16-mer random dsDNA library, 0.1% formaldehyde crosslink after washing; high values mean tight binding
Conditions in all cases: protein: recombinant; tags: N-terminal GST; dsDNA, one strand shown

One assay has as its target T1, FLI1 (Homo sapiens, UniProt Q01543 1-452).
T1 sequence: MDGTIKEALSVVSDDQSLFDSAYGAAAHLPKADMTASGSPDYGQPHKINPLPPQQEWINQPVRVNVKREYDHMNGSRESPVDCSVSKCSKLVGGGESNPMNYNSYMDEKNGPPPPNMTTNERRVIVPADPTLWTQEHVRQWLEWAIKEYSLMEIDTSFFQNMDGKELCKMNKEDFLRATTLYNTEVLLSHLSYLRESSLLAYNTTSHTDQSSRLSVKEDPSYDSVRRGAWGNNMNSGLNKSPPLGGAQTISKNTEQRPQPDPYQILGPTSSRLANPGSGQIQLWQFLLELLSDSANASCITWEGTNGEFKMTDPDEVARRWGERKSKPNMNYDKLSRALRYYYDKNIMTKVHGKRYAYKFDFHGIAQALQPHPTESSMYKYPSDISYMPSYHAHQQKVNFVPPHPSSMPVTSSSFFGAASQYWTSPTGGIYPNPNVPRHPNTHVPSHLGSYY
An outline of the steps: (§1)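 After expression in yeast as GST fusions, human transcription factors were bound to glutathione beads, DNA-barcoded and mixed with a tag-only sample. The pools were incubated with 200 nmole of a 16-mer random double-stranded DNA library in Tris/NaCl/DTT/glycerol buffer (30 min, room temperature), washed and crosslinked with 0.1% formaldehyde. Proximity ligation with BsaI/T4 ligase ran for 1 h at 37 °C, before PCR amplification and sequencing on an Illumina NextSeq500. Binding signal is a hexamer's read frequency for a factor divided by its frequency for the tag-only sample.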

Another assay addresses T2, ELK1 (Homo sapiens, UniProt P19419 1-428).
T2 sequence: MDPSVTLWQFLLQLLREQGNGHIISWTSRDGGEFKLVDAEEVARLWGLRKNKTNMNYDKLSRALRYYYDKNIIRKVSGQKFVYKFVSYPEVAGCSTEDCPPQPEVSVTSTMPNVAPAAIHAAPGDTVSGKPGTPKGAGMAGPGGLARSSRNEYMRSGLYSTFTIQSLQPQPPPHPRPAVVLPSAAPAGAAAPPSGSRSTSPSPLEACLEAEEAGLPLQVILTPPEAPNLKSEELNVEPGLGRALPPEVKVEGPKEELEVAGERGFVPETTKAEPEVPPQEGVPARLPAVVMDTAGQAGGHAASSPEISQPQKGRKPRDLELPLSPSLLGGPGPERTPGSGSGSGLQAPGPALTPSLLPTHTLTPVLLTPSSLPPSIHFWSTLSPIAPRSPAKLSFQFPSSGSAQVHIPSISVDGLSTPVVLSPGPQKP
In outline: as §1

For the next assay, the target named is T3, GABPA (Homo sapiens, UniProt Q06546 1-454).
T3 sequence: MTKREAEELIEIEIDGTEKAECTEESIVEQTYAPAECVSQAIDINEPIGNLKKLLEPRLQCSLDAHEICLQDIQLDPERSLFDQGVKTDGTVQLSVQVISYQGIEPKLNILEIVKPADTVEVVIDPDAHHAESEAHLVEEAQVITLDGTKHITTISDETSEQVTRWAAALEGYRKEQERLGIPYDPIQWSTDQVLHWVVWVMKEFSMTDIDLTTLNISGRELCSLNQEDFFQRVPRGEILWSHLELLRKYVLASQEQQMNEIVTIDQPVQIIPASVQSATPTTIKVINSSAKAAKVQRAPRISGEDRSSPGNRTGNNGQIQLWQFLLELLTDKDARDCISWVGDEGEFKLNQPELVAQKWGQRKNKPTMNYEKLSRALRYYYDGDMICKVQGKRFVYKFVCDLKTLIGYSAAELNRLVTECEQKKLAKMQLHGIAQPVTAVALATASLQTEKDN
An outline of the steps: as §1

For another assay, the target named is T4, ERG (Homo sapiens, UniProt P11308 1-479).
T4 sequence: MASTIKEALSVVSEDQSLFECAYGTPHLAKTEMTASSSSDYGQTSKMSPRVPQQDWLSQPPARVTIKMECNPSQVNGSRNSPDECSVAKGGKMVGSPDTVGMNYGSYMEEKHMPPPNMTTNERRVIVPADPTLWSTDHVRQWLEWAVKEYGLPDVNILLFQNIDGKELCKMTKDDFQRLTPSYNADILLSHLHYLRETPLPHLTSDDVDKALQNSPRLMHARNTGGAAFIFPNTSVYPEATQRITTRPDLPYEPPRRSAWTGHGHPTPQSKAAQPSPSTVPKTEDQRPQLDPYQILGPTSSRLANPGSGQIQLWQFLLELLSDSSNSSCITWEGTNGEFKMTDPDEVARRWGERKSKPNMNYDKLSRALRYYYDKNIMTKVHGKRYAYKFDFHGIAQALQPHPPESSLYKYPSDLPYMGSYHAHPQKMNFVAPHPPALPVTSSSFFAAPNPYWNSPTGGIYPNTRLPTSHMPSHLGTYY
An outline of the steps:
as §1

The next assay concerns the target ELF1 (Homo sapiens, UniProt P32519 1-619). In outline: as §1
For a further assay, the target named is T5, EHF (Homo sapiens, UniProt Q9NZC4 1-300).
T5 sequence: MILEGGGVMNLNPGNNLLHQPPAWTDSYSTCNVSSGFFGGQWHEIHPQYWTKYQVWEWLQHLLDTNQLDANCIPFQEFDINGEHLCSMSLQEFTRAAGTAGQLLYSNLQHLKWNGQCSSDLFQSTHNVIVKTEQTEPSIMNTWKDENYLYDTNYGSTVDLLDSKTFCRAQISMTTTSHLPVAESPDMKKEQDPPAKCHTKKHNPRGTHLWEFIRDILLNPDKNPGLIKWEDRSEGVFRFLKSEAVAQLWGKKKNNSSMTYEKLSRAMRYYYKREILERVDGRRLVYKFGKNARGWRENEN
In outline:
as §1

Another assay addresses SPI1 (Homo sapiens, UniProt P17947 1-270). An outline of the steps: as §1
For a further assay, the target named is SPIB (Homo sapiens, UniProt Q01892 1-262). An outline of the steps: as §1
The next assay has as its target T6, ELK3 (Homo sapiens, UniProt P41970 1-407).
T6 sequence: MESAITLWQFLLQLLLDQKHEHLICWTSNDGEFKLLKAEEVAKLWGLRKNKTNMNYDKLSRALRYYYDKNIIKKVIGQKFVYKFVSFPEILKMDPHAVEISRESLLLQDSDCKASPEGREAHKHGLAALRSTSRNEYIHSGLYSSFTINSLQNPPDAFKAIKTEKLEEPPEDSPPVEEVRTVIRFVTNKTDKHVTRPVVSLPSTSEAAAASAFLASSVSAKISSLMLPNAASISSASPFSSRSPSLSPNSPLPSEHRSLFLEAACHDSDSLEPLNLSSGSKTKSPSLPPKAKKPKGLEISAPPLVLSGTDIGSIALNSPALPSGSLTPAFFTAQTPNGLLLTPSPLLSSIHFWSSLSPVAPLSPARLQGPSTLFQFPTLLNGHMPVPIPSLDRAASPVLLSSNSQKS
In outline: as §1

SPIB, sequence (Q01892 whole entry): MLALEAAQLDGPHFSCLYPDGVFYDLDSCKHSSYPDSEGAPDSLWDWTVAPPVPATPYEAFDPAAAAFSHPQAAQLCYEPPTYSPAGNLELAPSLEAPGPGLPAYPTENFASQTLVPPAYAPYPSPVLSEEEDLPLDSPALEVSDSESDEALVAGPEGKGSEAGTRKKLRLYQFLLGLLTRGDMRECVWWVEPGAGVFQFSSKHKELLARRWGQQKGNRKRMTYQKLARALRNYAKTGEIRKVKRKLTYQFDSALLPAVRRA
ELF1, sequence (P32519 whole entry): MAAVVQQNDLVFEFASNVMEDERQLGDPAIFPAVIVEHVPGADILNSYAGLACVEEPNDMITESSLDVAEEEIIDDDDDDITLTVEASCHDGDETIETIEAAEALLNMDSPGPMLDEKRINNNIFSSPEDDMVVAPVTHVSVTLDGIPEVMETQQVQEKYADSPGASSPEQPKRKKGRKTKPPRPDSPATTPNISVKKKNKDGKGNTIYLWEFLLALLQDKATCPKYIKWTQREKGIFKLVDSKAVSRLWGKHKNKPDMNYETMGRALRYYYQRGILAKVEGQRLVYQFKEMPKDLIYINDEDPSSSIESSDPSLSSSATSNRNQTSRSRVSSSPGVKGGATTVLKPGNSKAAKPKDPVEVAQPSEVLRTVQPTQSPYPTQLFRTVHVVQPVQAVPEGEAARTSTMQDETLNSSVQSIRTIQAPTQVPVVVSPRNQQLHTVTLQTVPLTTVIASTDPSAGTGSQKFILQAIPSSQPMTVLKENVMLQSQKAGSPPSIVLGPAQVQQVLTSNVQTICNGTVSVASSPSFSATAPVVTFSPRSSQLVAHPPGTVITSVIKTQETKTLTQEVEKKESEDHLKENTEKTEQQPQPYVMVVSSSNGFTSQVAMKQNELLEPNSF

For the sequence TGCATA, the binding signal with FLI1 is 1.08 fold enrichment (6-mer frequency, TF over GST control); in the assay with ELK1, 1.11 fold enrichment (6-mer frequency, TF over GST control); with GABPA, 1.13 fold enrichment (6-mer frequency, TF over GST control); in the assay with ERG it was 1.11 fold enrichment (6-mer frequency, TF over GST control); in the assay with ELF1, 1.06 fold enrichment (6-mer frequency, TF over GST control); in the assay with EHF, 1.16 fold enrichment (6-mer frequency, TF over GST control). The binding signal with SPI1 was 1.15 fold enrichment (6-mer frequency, TF over GST control); with SPIB, 1.11 fold enrichment (6-mer frequency, TF over GST control); in the assay with ELK3, 1.15 fold enrichment (6-mer frequency, TF over GST control).

For ACACAA, the binding signal was 1.14 fold enrichment (6-mer frequency, TF over GST control) in the assay with FLI1; 1.17 fold enrichment (6-mer frequency, TF over GST control) with ELK1; 1.12 fold enrichment (6-mer frequency, TF over GST control) with GABPA; 1.17 fold enrichment (6-mer frequency, TF over GST control) with ERG; 1.23 fold enrichment (6-mer frequency, TF over GST control) with ELF1; 1.21 fold enrichment (6-mer frequency, TF over GST control) with EHF. For the same sequence, the binding signal with SPI1 was 1.17 fold enrichment (6-mer frequency, TF over GST control); with SPIB, 1.21 fold enrichment (6-mer frequency, TF over GST control); with ELK3 it was 1.19 fold enrichment (6-mer frequency, TF over GST control).

CGCCTC: the binding signal in the assay with FLI1 was 1.47 fold enrichment (6-mer frequency, TF over GST control); with ELK1, 1.49 fold enrichment (6-mer frequency, TF over GST control); with GABPA it was 1.41 fold enrichment (6-mer frequency, TF over GST control); with ERG, 1.39 fold enrichment (6-mer frequency, TF over GST control); with ELF1, 1.49 fold enrichment (6-mer frequency, TF over GST control); in the assay with EHF it was 1.4 fold enrichment (6-mer frequency, TF over GST control). Also, the binding signal in the assay with SPI1 was 1.27 fold enrichment (6-mer frequency, TF over GST control); with SPIB, 1.51 fold enrichment (6-mer frequency, TF over GST control); in the assay with ELK3 it was 1.46 fold enrichment (6-mer frequency, TF over GST control).

CCTGGT: the binding signal with FLI1 was 1.28 fold enrichment (6-mer frequency, TF over GST control); with ELK1, 1.34 fold enrichment (6-mer frequency, TF over GST control); with GABPA it was 1.4 fold enrichment (6-mer frequency, TF over GST control); in the assay with ERG it was 1.29 fold enrichment (6-mer frequency, TF over GST control); in the assay with ELF1, 1.44 fold enrichment (6-mer frequency, TF over GST control); with EHF, 1.47 fold enrichment (6-mer frequency, TF over GST control). Besides, the binding signal was 1.4 fold enrichment (6-mer frequency, TF over GST control) with SPI1; 1.52 fold enrichment (6-mer frequency, TF over GST control) with SPIB; 1.33 fold enrichment (6-mer frequency, TF over GST control) with ELK3.

As for TTCACC, the binding signal with FLI1 was 1.35 fold enrichment (6-mer frequency, TF over GST control); with ELK1 it was 1.39 fold enrichment (6-mer frequency, TF over GST control); with GABPA, 1.34 fold enrichment (6-mer frequency, TF over GST control); with ERG, 1.38 fold enrichment (6-mer frequency, TF over GST control); in the assay with ELF1 it was 1.39 fold enrichment (6-mer frequency, TF over GST control); in the assay with EHF, 1.19 fold enrichment (6-mer frequency, TF over GST control). In addition, the binding signal was 1.4 fold enrichment (6-mer frequency, TF over GST control) in the assay with SPI1; 1.28 fold enrichment (6-mer frequency, TF over GST control) with SPIB; 1.32 fold enrichment (6-mer frequency, TF over GST control) with ELK3.

For TGCCTG, the binding signal was 1.17 fold enrichment (6-mer frequency, TF over GST control) in the assay with FLI1; 1.27 fold enrichment (6-mer frequency, TF over GST control) with ELK1; 1.32 fold enrichment (6-mer frequency, TF over GST control) with GABPA; 1.32 fold enrichment (6-mer frequency, TF over GST control) in the assay with ERG; 1.33 fold enrichment (6-mer frequency, TF over GST control) with ELF1; 1.36 fold enrichment (6-mer frequency, TF over GST control) with EHF. The binding signal in the assay with SPI1 was 1.26 fold enrichment (6-mer frequency, TF over GST control); with SPIB it was 1.29 fold enrichment (6-mer frequency, TF over GST control); with ELK3, 1.59 fold enrichment (6-mer frequency, TF over GST control).

In the case of ACCGGA, the binding signal with FLI1 was 2.87 fold enrichment (6-mer frequency, TF over GST control); in the assay with ELK1, 3.55 fold enrichment (6-mer frequency, TF over GST control); in the assay with GABPA, 2.66 fold enrichment (6-mer frequency, TF over GST control); with ERG, 3.94 fold enrichment (6-mer frequency, TF over GST control); with ELF1, 2.87 fold enrichment (6-mer frequency, TF over GST control); with EHF it was 3.2 fold enrichment (6-mer frequency, TF over GST control). Further, the binding signal is 3.17 fold enrichment (6-mer frequency, TF over GST control) with SPI1; 3.16 fold enrichment (6-mer frequency, TF over GST control) with SPIB; 3.55 fold enrichment (6-mer frequency, TF over GST control) in the assay with ELK3.
